Out of some 1,900 compounds screened, about 250 (13%) were called active. Not shown: some 4% with an inconclusive outcome.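 Rule for the calls: active = fitted curve reaches 40% rescue activity at or below the top valid dose, in every test run; inconclusive = test runs disagree, some active and some inactive; inactive = every run misses the threshold or moves the wrong way.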 A selection follows. Entries with a potency or affinity are not part of this list.
assay: suppressors of statin myotoxicity in myotubes, dose response, cell-based, C2C12 myotubes, ATP luminescence, cherry pick (AID 624405); details: C2C12 myotubes + simvastatin, 48 h, scaled: DMSO wells 0, geranylgeraniol wells 100; series mostly up to 19.5 µM;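 note: myotubes are challenged with simvastatin at 10 µM to lower ATP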

Compound	outcome
CN1C(=O)c2cc(NC(=O)c3ccc(F)c(F)c3)ccc2OC[C@H]2O[C@@H](CC(=O)Nc3ccc4c(c3)COC4)CC[C@@H]21	inactive
CCSc1nc2sc3c(c2c(=O)n1-c1ccc(OC)cc1)CCN(C)C3	inactive
COCCNC(=O)c1nn(-c2cc(OC)cc(OC)c2)c(=O)c2ccccc12	inactive
COc1ccc(S(=O)(=O)N(CC(C)C)CC(C)C)c2cccnc12	inactive
Cc1cccc(NC(=O)COc2ccc3oc4c(c3c2)CCCC4)n1	inactive
CO[C@H]1CC[C@@H]2CCOc3ccc(C#N)cc3C(=O)N(C)C[C@@H](OC)[C@@H](C)C(=O)N(C)C[C@H]1O2	inactive
C[C@@H]1CN([C@H](C)CO)C(=O)c2cc(NS(=O)(=O)c3cccs3)ccc2O[C@@H](C)CCCCO[C@@H]1CN(C)Cc1ccc(C(F)(F)F)cc1	inactive
O=C(CSc1nnnn1-c1cccc2c1CCCC2)N1CCCCC1	inactive
Cc1ccc(NC(=O)c2cccc(OCc3c(C)noc3C)c2)cc1	inactive
COCCNC(=O)Nc1ccc2nc(-c3cccs3)c(-c3cccs3)nc2c1	inactive
O=C(CSc1nnc(CNc2ccc(F)cc2)n1Cc1ccccc1)N1CCOCC1	inactive
COc1ccc(NC(=O)CSc2nccc(C)n2)cc1	inactive
Cc1ccc(NC(=O)CCNS(=O)(=O)c2ccc3[nH]c(=O)oc3c2)cc1F	inactive
C[C@@H]1CN([C@H](C)CO)C(=O)c2cc(C#CC3CCCCC3)cnc2O[C@H]1CN(C)C(=O)C1CCCCC1	inactive
CCOC(=O)c1cccc(NC(=O)C2CCCO2)c1 (configuration not stated)	inactive
Cc1ccc(C2C=C(c3ccccc3OC(F)F)Nc3ncnn32)cc1 (configuration not stated)	inactive
CNC(=O)CC(=O)Nc1ccccc1C(=O)O	inactive
O=c1c2c3c(sc2nc2n1CCCS2)CCCC3	inactive
C=CCOC(=O)c1ccc(-n2cncn2)nc1	inactive
CCC(C(=O)Nc1ccccc1-c1ccccc1)c1ccccc1 (configuration not stated)	inactive
CCOCCc1nnc(NC(=O)C(CC)c2ccccc2)s1 (configuration not stated)	inactive
C[C@@H]1CN([C@H](C)CO)C(=O)Cc2cc(NS(=O)(=O)c3cccs3)ccc2O[C@@H]1CN(C)Cc1ccc(-c2ccccc2)cc1	inactive
C[C@@H]1CN([C@@H](C)CO)C(=O)Cc2cc(NS(=O)(=O)c3ccc(F)cc3)ccc2O[C@H]1CN(C)Cc1ccc(-c2ccccc2)cc1	inactive
Cc1ccc(S(=O)(=O)Nc2ccc3c(c2)CC(=O)N([C@H](C)CO)C[C@@H](C)[C@H](CN(C)Cc2ccc(-c4ccccc4)cc2)O3)cc1	inactive
Cc1ccc(S(=O)(=O)Nc2ccc3c(c2)CC(=O)N([C@@H](C)CO)C[C@@H](C)[C@H](CN(C)Cc2ccc(Oc4ccccc4)cc2)O3)cc1	inactive
COc1ccc(S(=O)(=O)Nc2ccc3c(c2)CC(=O)N([C@H](C)CO)C[C@@H](C)[C@H](CN(C)Cc2ccccc2)O3)cc1	inactive

Compound	outcome
COc1ccc(CN(C)C[C@H]2Oc3ccc(NS(=O)(=O)c4ccccc4)cc3CC(=O)N([C@@H](C)CO)C[C@@H]2C)cc1	inactive
COc1ccc(CN(C)C[C@@H]2Oc3ccc(NS(=O)(=O)c4ccc(C)cc4)cc3CC(=O)N([C@H](C)CO)C[C@H]2C)cc1	inactive
C[C@H]1CN([C@@H](C)CO)C(=O)Cc2cc(NS(=O)(=O)c3cn(C)cn3)ccc2O[C@@H]1CN(C)Cc1ccc(-c2ccccc2)cc1	inactive
COc1ccc(CN(C)C[C@H]2Oc3ccc(NS(=O)(=O)c4ccc(F)cc4)cc3CC(=O)N([C@@H](C)CO)C[C@@H]2C)cc1	inactive
COC(=O)CCC(=O)Nc1sc(C)c(C)c1C(N)=O	inactive
C[C@@H]1CCCCO[C@@H](CN(C)C(=O)C2CCCCC2)[C@H](C)CN([C@@H](C)CO)C(=O)c2cc(NS(=O)(=O)c3ccccc3)ccc2O1	inactive
COc1ccc(CN2[C@@H]3CNc4ccccc4[C@@H]3[C@@H]2CO)cc1	inactive
C[C@@H]1CCCCO[C@H](CN(C)C(=O)NC2CCCCC2)[C@H](C)CN([C@@H](C)CO)C(=O)c2cc(NC(=O)Nc3cccc4ccccc34)ccc2O1	inactive
C[C@H](CO)N1C[C@H](C)[C@@H](CN(C)Cc2ccc(Oc3ccccc3)cc2)Oc2ccc(NC(=O)Cc3cn(C)c4ccccc34)cc2CC1=O	inactive
O=C(OCC(=O)N1CCOCC1)c1ccccc1SCC(=O)N1CCCC1	inactive
C[C@H](CO)N1C[C@H](C)[C@@H](CN(C)Cc2ccc(C(F)(F)F)cc2)Oc2ccc(NS(=O)(=O)c3cccs3)cc2CC1=O	inactive
CC(=O)N1CCN(c2nnnn2-c2ccccc2)CC1	inactive
COCc1cc(C)nc(N2CCN(Cc3ccccc3)CC2)c1C#N	inactive
COc1ccc(S(=O)(=O)Nc2ccc3c(c2)C(=O)N([C@@H](C)CO)C[C@@H](C)[C@H](CN(C)C(=O)c2ccccc2)OCCCC[C@@H](C)O3)cc1	inactive
COc1ccc2[nH]c(=O)c(CNc3ccc(C)c(C)c3)cc2c1	inactive
COc1ccc2[nH]c(=O)c(CN(CCc3ccccc3)C(C)=O)cc2c1	inactive
CC(=O)N1C=CN(C(C)=O)C(c2cn(C)c3ccccc23)C1c1cn(C)c2ccccc12 (configuration not stated)	inactive
Cc1cc(C)nc(NC(=NCCc2c[nH]c3ccccc23)NC(=O)c2ccco2)n1	inactive
O=C(Cc1coc(-c2ccc(F)cc2)n1)Nc1ccccc1	inactive
CCCCCNC(=O)C1CC=CCC1C(=O)O (configuration not stated)	inactive
C[C@@H]1CN([C@H](C)CO)C(=O)Cc2cc(NC(=O)CCCCCC(=O)Nc3ccccc3N)ccc2O[C@H]1CN(C)CC1CCCCC1	inactive
C[C@H]1CN([C@@H](C)CO)C(=O)Cc2cc(NC(=O)CCCCCC(=O)Nc3ccccc3N)ccc2O[C@@H]1CN(C)CC1CCCCC1	inactive
COc1ccc(S(=O)(=O)N(C)C[C@@H]2OCCCC[C@H](C)Oc3ccc(NC(=O)Nc4ccc(C(F)(F)F)cc4)cc3C(=O)N([C@@H](C)CO)C[C@@H]2C)cc1	inactive
OC[C@H]1[C@@H]2c3ccccc3NC[C@@H]2N1Cc1ccccc1Cl	inactive
CCOc1ccccc1OCCOc1ccccc1CC	inactive
COc1ccc(NC(=O)N(C)C[C@@H]2OCCCC[C@@H](C)Oc3ccc(NS(=O)(=O)c4c(C)noc4C)cc3C(=O)N([C@H](C)CO)C[C@H]2C)cc1	inactive
